# C-LANA FP: KSHV C-LANA DNA binding inhibition; 0.078% of 340,000 active; inhibition, % at 9 µM; MBP-C-LANA/FAM-LBS DNA binding, fluorescence polarization;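 active = highest replicate inhibition at or above 60% at 9 µM, even if other replicates fall short; inactive = all replicates below 60% inhibition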;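 also: 0% = neutral control wells and 100% = 4 µM acridine orange control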
# eLon inh: inhibitors of E. coli Lon protease; P0A9M0; purified E. coli Lon protease, fluorescence polarization; inhibition, % at 7.94 µM; 0.42% of 360,000 active; AID 602123; in the data active = inhibition above about 13%, passing the limit was not always enough;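 also: 0% = enzyme with probe and DMSO and 100% = no enzyme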
# Keap1-Nrf2 PPI: disrupts human Keap1 binding to Nrf2 peptide. inhibition, % at 9.4 µM. Keap1 Kelch-Nrf2 peptide fluorescence polarization, 1536-well. Q14145. 0.15% of 340,000 active. AID 504523; in the data active = inhibition above about 12%; inconclusive = no clear call, values can overlap the other calls; inactive = below about 7.3%;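 also: human Keap1 Kelch domain with fluorescein labeled Nrf2 9mer peptide probe; 0% = neutral control wells and 100% = peptide positive control; higher means more block of Keap1 binding to Nrf2 peptide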
# Target sequence (Q14145 whole entry, looked up, the tested form may be a part): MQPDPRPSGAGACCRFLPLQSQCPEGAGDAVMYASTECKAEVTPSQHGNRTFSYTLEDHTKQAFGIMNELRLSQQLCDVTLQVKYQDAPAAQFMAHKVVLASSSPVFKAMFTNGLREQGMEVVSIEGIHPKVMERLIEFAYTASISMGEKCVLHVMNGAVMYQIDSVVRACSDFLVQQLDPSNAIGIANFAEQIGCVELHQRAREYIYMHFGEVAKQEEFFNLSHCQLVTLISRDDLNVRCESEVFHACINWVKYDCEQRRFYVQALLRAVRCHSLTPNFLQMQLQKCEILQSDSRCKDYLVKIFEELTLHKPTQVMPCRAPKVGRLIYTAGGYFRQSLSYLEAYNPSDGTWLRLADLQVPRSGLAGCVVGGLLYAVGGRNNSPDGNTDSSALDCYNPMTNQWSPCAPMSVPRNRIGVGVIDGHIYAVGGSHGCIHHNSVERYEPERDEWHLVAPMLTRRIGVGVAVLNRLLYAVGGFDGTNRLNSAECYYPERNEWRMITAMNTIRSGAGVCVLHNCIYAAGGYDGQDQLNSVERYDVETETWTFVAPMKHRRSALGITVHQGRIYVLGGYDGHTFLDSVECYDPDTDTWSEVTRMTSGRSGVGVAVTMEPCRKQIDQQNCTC
# Cardiac RTF inh: cardiac RTF calcium desensitization; P19429+P45379; IANBD-labeled cardiac RTF, Ca2+ fluorescence; inhibition, % at 7.15 µM; 0.12% of 340,000 active; AID 493244;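 active = inhibition above the mean inhibition of all tested compounds plus 3 SD, cut at about 17% in these data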;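 also: assay run at fixed EC70 calcium of 1.6 mM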
# cardiac RTF act: cardiac RTF calcium sensitization. IANBD-labeled TnC RTF fluorescence at EC20 calcium; 0% EC20 calcium, 100% full calcium. activation, % at 7.2 µM. 0.24% of 340,000 active. AID 493008;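 active = activation above the mean over all tested compounds plus 3 SD, cut at about 30% in these data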;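 also: rise in fluorescence read as greater calcium sensitivity of cardiac thin filaments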
# eLon confirm: confirmation of E. coli Lon protease inhibitors; shares compounds with eLon inh; purified E. coli Lon, fluorescence polarization; inhibition, % at 7.94 µM; 31% of 1,400 active; AID 602230; in the data active = inhibition above about 16%;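 also: 0% = enzyme with probe and DMSO and 100% = no enzyme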
# An asterisk follows results filed as active; ? = inconclusive; · = not tested or not shown; + = active, no number. Rows were chosen to be rich in hits. Some 0.74% of all compounds tested hit in one or more screens of this group.
SMILES,C-LANA FP,eLon inh,Keap1-Nrf2 PPI,Cardiac RTF inh,cardiac RTF act,eLon confirm
O=C(O)CC/C(=C\c1ccc2c(c1)OCO2)c1nc2ccccc2s1,0,26*,1,-4,-3,-17
Cn1nc(C(C)(C)C)cc1C(=O)N1CCCCC1c1cc(C(=O)Nc2ccccc2Cl)no1 (configuration not stated),·,10,·,·,·,·
N#Cc1ccc(S(=O)(=O)NC2CC2)cc1,1,20*,-3,-9,-7,42*
Cc1cc(NC(=O)/C=C\C(=O)O)c([N+](=O)[O-])cc1C,·,-4,-2,3,14,·
CCOc1ccccc1N(CC)C(=O)c1ccc2c(=O)n3c(nc2c1)CCCCC3,4,21*,2,5,-4,-3
CCNC(=O)c1cc2c(c(-c3cccc(-c4ccccc4F)c3)n1)[C@@H](CCO)N(C(=O)CC)C2,·,-3,·,·,·,·
COC(=O)CCC(=O)OC1(C)C(=O)C=C2C=C(C3CC3)N(CCCCO)C=C2C1=O (configuration not stated),0,-20,-3,0,7,·
CN(C)CCCn1c2c3ccccc3ccc2c2oc(=O)c3ccccc3c21,3,+,0,-2,-5,23*
COc1cc(/C=C2/C(=N)N3C(SC)=NSC3=NC2=O)ccc1OC(=O)c1ccco1,-1,-37,-6,2,0,·
COC(=O)c1ccc(OC(=O)c2cccnc2SC)cc1,-1,88*,1,-6,-4,-16
COCOCCn1cc(CN2CCS(=O)(=O)N(Cc3ccc(-c4ccccc4)cc3)C(C(C)C)C2=O)nn1 (configuration not stated),·,3,·,·,·,·
CCc1c(C(C)S(=O)(=O)c2ccc(C)cc2)[nH]c(=O)n1-c1ccc(C)cc1 (configuration not stated),1,63*,-12,-8,-6,8
CCCCc1nc(NCCNC(=O)c2ccccc2)c(C#N)c2c1CSC(C)(C)C2,0,12*,-9,-14,1,-1
Cc1cccc(NC(=O)CCS(=O)(=O)c2ccc3nc(C)sc3c2)c1,·,-8,·,·,·,·
CCN1/C(=C/C(C)=O)Sc2ccc(OC)cc21,-2,-2,0,4,0,·
COc1ccc(C(=O)Nc2nccs2)cc1,1,-5,-1,3,-2,·
CN(CCc1ccccc1)C(=O)CC1C(=O)NCCN1Cc1ccccn1 (configuration not stated),·,7,·,·,·,·
CCCc1nc2c(C)cc(Br)cn2c1Cc1ccsc1,·,9,·,·,·,·
O=C(O)CN1C(=O)c2ccc(C(=O)c3ccccc3)cc2C1=O,-2,27*,-5,-7,-2,-3
N#C/C(=C(/O)c1cccs1)c1nc2ccccc2[nH]1,0,16*,0,-9,-1,-8
CCCCNc1c(-c2ccc(F)cc2)nc2nc(C)cc(C)n12,·,-21,·,·,·,·
CCOC(=O)C1=CCCN(S(=O)(=O)c2ccc(C)cc2)C1,·,3,·,·,·,·
Cc1ccc(NC(=O)COC(=O)c2ccc(Br)o2)cc1S(=O)(=O)N1CCCCC1,1,23*,0,-1,-2,20*
COc1ccc(OC)c(NC(=O)CSc2nncc3ccc(OC)c(OC)c23)c1,3,50*,0,-7,-2,1
CC1C(=O)N(Cc2cn(CCC3OCCCO3)nn2)CCS(=O)(=O)N1Cc1ccc(-c2ccc(Cl)cc2)cc1 (configuration not stated),·,13*,·,·,·,24*
SMILES,C-LANA FP,eLon inh,Keap1-Nrf2 PPI,Cardiac RTF inh,cardiac RTF act,eLon confirm
Cc1ccc(/C=C/C(=O)O)cc1S(=O)(=O)NC1CCS(=O)(=O)C1 (configuration not stated),-7,15*,-5,0,-1,-5
Cc1cc(Br)cn2c(Cc3cccc(F)c3)c(-c3ccc(F)cc3)nc12,·,4,·,·,·,·
O=C1c2ccccc2C(=O)c2c1cccc2N(CCO)CCO,6,27*,3,-7,10,20*
COCCn1c2nc(=O)n(-c3ccccc3)c(=O)c-2nc2ccccc21,·,+,·,·,·,+
COc1ccc(C2C(C(=O)O)c3ccccc3C(=O)N2C)cc1Br (configuration not stated),-2,19*,-5,-12,1,-458
O=C(Nc1cccc(Cl)c1)Nn1cnnc1,2,104*,-7,-15,2,-1
COc1ccccc1CNC(=O)Nc1nc(C(N)CCc2ccccc2)cs1 (configuration not stated),·,-1,·,·,·,·
COc1ccc(C2N3CC4(C)CN2CC(C)(C3)C4O)cc1OC (configuration not stated),0,1,-1,1,4,·
Cc1cccc(N2CCN(C(=O)COc3noc4nc(C)cc(C)c34)CC2C)c1 (configuration not stated),·,-2,·,·,·,·
Cc1cc(Cl)ccc1OC(C)C(=O)NN=C1CCCCCC1 (configuration not stated),0,21*,2,-10,-1,-5
Cn1cc(CN2CCC(C(=O)NC(c3ccc(F)cc3)c3ccc4ccccc4n3)CC2)c2ccccc21 (configuration not stated),·,-16,·,·,·,·
Cc1ccc(N=Cc2nc(-c3ccc(C)cc3)oc2O)cc1,4,0,3,0,7,·
Nc1ccc2ccc(O)cc2c1,3,-5,2,4,-5,·
COc1ccc(OC)c(NC(=O)C2(C)CCN2C(=O)CC2CC2)c1 (configuration not stated),·,-1,·,·,·,·
Cc1ccsc1C1Nc2ccc3ncccc3c2C2=C1C(=O)CC(C)(C)C2 (configuration not stated),-1,22*,-3,2,8,3
O=C(N/N=C/c1ccc(OCC(=O)N2CCOCC2)cc1)c1ccccc1Cl,-1,-6,3,-6,-3,·
O=C(Cn1nc(-c2ccc(Cl)cc2)c2ccccc2c1=O)Nc1cccnc1,3,18*,-8,-2,3,2
Cc1ccc(O)c(C(=O)c2cnc3c(c2)c(=O)n(C)c(=O)n3C)c1,1,-2,-1,·,·,·
CN(C)c1ccccc1-c1cc(NC=O)c2ncc(-c3cccc(C(F)(F)F)c3)n2c1,·,+,·,·,·,+
CCC(=O)N1CCC(C)(C(=O)NCc2cccc(OC)c2)C1 (configuration not stated),·,2,·,·,·,·
CC(C)c1onc(C(=O)Nc2cccnc2Cl)c1[N+](=O)[O-],1,19*,-4,-1,-6,-17
O=C(CSCC(=O)OCn1nnc2ccccc2c1=O)Nc1ccc(Cl)cc1,1,17*,-6,-3,5,9
COc1ccc(-c2coc3c(C(=O)NCC(C)C)cccc23)c(C)c1,·,-4,·,·,·,·
COc1cc(OC)cc(C(=O)NCc2ccc3c(c2)cc(C)n3C)c1,0,46*,1,-22,5,6

# Screening data: PubChem, several laboratories
